Reference: paper PMC13494018
Unmarked numbers belong to inactive results. How the calls were made is not given here.

B1: design_607_777643b9-bd23-49d1-80ae-2b1434974efa_2258_dldesign_0_cycle1_af2pred (protein)
chain: AAVEEAKAALKKRYEKALKLAKEASEELYKEVVEKYKEYVAAAEAAKDPAEKVAALTAGNAFMYELIAEARSEIERKKEE
B2: design_608_fd41b8f9-4da9-4c78-93ec-aaa316ed4933_796_dldesign_0_cycle1_af2pred (protein)
chain: EEAKEKAKKLEEEALKKAKEAGELIGKPKQVVHLTKLAIEDPELIPLAKKAILEAAKELKKKDPEKGKKAEELAKEMEKYVKEANKLK
B3: design_608_fd41b8f9-4da9-4c78-93ec-aaa316ed4933_265_dldesign_0_cycle1_af2pred (protein)
chain: GLKEELRKLATQYMHEAAEYAAEAEHLANRGGDLAEVEEAAKKAKEYAEKSIELMKEAGTEEEYEKAKKVAEKLIARAEAALKKK
B4: design_608_fd41b8f9-4da9-4c78-93ec-aaa316ed4933_161_dldesign_0_cycle1_af2pred (protein)
chain: ITEEQKKVAEKLVERAEEVGKKAIEAGYPELGKKVLELAKETRKALEVSAEEAAKKAAELAQLKAEAEFEIKK
B5: design_607_777643b9-bd23-49d1-80ae-2b1434974efa_2143_dldesign_0_cycle1_af2pred (protein)
chain: GMEEEEKRREELKKKAEELIKKAHEAYENSAEASVTNKEAAEIYREAAKLYKKAAEAYRSGEKVEEGEKYEEEAKAKEKEAKALLEK
B6: design_607_777643b9-bd23-49d1-80ae-2b1434974efa_2270_dldesign_0_cycle1_af2pred (protein)
chain: AAADATVDAAIAKLRALGKEYPEGADAFNQLADNLKKAAAKAKTPEAKIAAAKKAMATAEHILKTTKEAEERAKKRKEEEEK
B7: design_608_fd41b8f9-4da9-4c78-93ec-aaa316ed4933_199_dldesign_0_cycle1_af2pred (protein)
chain: AEEYRKKAKELAEKAKKYVEKLKADPENAEEYYKKAVEYIHKLYELAAEAESEGHPEVAKEIRELARKIGEEAKKAYEEVKA
B8: design_608_fd41b8f9-4da9-4c78-93ec-aaa316ed4933_704_dldesign_0_cycle1_af2pred (protein)
chain: DAAAATARALADQAVAAGKAGEEGDLATAKAARETLAALREELRKLVEEDPSVAPYASAGMAEGYQAIAEGFKKNS
B9: design_607_777643b9-bd23-49d1-80ae-2b1434974efa_2023_dldesign_0_cycle1_af2pred (protein)
chain: SAEAAAVKAEVDALTAAAVAATPEEAAKLGSQAAALAYEAAAEYASLSAREKDPEKAAEYKALADALREAARAARDRVAAAIAAKLA
B10: design_607_777643b9-bd23-49d1-80ae-2b1434974efa_2236_dldesign_0_cycle1_af2pred (protein)
chain: EAKKYAEKAEKLAKEAEESTDDYEKAKKYAEEARKYAKKAVAYAKANPEDKEAKELAKKAIEAAHKAQEALAEAKAN
B11: design_608_fd41b8f9-4da9-4c78-93ec-aaa316ed4933_509_dldesign_0_cycle1_af2pred (protein)
chain: EEEKSKLTREAADAVRTFGKNATKARPEMSRLEVMDKIDAGLENPELLKETTEEYAEAAKEKGLEEDAEKIKESGKILLKYVKE
B12: design_607_777643b9-bd23-49d1-80ae-2b1434974efa_2448_dldesign_0_cycle1_af2pred (protein)
chain: SAEEEAKKLLEEAKKLAEEAGKSKDPEEAEKLAREAIKLAEKAAKLGLKEEASKVAHLARENLAEAQYRYRKEKK
B13: design_607_777643b9-bd23-49d1-80ae-2b1434974efa_2272_dldesign_0_cycle1_af2pred (protein)
chain: NTQKAADKFSEAVRNLREAAKLGGEEVKEMAEKAILAAADDPEKGVEQAEKLLKYVKENVSEEVAKLVEEALKNFKEMAKLLN
B14: design_608_fd41b8f9-4da9-4c78-93ec-aaa316ed4933_544_dldesign_0_cycle1_af2pred (protein)
chain: AAAAAAEAAAKVAKVKELAKEAAEDPSKAPEVYKEGKKIADAATPETAAAIAAEMHKGHEERAENSWKRSRE
B15: design_608_fd41b8f9-4da9-4c78-93ec-aaa316ed4933_323_dldesign_0_cycle1_af2pred (protein)
chain: VLEEVLKLGKEAAEALLKPNGKEEAAKLVEEAEKVVKSHPNAPTEASYVLVTMRRAVRKPDHEEGAKRVREAVEEAE
B16: design_608_fd41b8f9-4da9-4c78-93ec-aaa316ed4933_669_dldesign_0_cycle1_af2pred (protein)
chain: KEELKKALEKTRKEVKAAAAGKPQDVIDVIRKGAKEAEKLNKNAGILLEAAANRAEFAGATPAEAAAIALKAIERAEKE
B17: design_608_fd41b8f9-4da9-4c78-93ec-aaa316ed4933_3_dldesign_0_cycle1_af2pred (protein)
chain: GMEEESKAYKEALDKLSELGKEAEKAAKKGNEEVRKKLLKLKEEAEKKLDEGFEKGKEAAKEAKKFIEEKLKEVKKLLKELE
B18: design_608_fd41b8f9-4da9-4c78-93ec-aaa316ed4933_581_dldesign_0_cycle1_af2pred (protein)
chain: SEELEKVKKLLEKGIETAKKNPVKGASLLLKAEHMAKQLAEKKKGTEEAKELEELSKKAKEEFDKAAKKISE
B19: design_607_777643b9-bd23-49d1-80ae-2b1434974efa_2342_dldesign_0_cycle1_af2pred (protein)
chain: SEAQKEGKAFSAMMKTASEKGKELSKKTGTPLAEMAKIVQDIADAYAKGPEEIKKVAKTPEAKELATAAYDTYEKTYKA
B20: design_607_777643b9-bd23-49d1-80ae-2b1434974efa_2300_dldesign_0_cycle1_af2pred (protein)
chain: GKKEEAKKYAEEAKKKIKELAKKAEKSTDEEEVKKLAEKARELAKKAIEYAKKELTPEEAAKVAKELSEAAHEAHEAAAIGLFNIRKK
B21: design_608_fd41b8f9-4da9-4c78-93ec-aaa316ed4933_615_dldesign_0_cycle1_af2pred (protein)
chain: DPAEELAKKLLEIADLAAKPETLEKALEEAEKLKEEALKLAEKYADDPALKKKYLKAAKTAESFIEDIKRSKEL
B22: design_608_fd41b8f9-4da9-4c78-93ec-aaa316ed4933_209_dldesign_0_cycle1_af2pred (protein)
chain: AEEEEEKKREKLLEEAKKLGKEAAKYVKKAIAKGKTEEATALAAEASKALLALYDLDAAGEPYEKAKAEYDKIKELTEKIKALAE
B23: design_608_fd41b8f9-4da9-4c78-93ec-aaa316ed4933_750_dldesign_0_cycle1_af2pred (protein)
chain: GEETEKLKKELEKAEKEAKEALKKAKELTKEEAKKLLSEQAAKVAELAAESSKDKEVSKEAKKVLKEVRKEGKEILEEK
B24: design_608_fd41b8f9-4da9-4c78-93ec-aaa316ed4933_913_dldesign_0_cycle1_af2pred (protein)
chain: ATLAELSAAFAKAYELIAEGEKASPEEGVKLMEKAKEEVEAARKLAEASADKEAALAGVERLAKRVEENKAKAEAKLKAA
B25: design_608_fd41b8f9-4da9-4c78-93ec-aaa316ed4933_446_dldesign_0_cycle1_af2pred (protein)
chain: LEATAEAYAEAILHAGEEAAKVAKKLSEELAEEVRKKAEEFAKKALDDPSKAKEYLKKAREYFKKVVEEVKEKL
B26: design_607_777643b9-bd23-49d1-80ae-2b1434974efa_2486_dldesign_0_cycle1_af2pred (protein)
chain: AAEKEAAKAEAAKLVEEAADAAVEKGAEGVEAIIKELEKAAKAASPEARVYYEKAIRTAKSLAEDVKELEN
B27: design_608_fd41b8f9-4da9-4c78-93ec-aaa316ed4933_71_dldesign_0_cycle1_af2pred (protein)
chain: AKEEKEKEIEKLKKKAERLAERAKKVAEEAEKAGFEEVAKKIKEKAKELEKAAESMKEDYEKGKKEASEKAGELSEVMAEAKYLLAKK
B28: design_607_777643b9-bd23-49d1-80ae-2b1434974efa_2469_dldesign_0_cycle1_af2pred (protein)
chain: KKITMEEQETLVNSSDDAAYYDVINTPEAAEKAKEAKATRDSLVAKWKAEDPEGGEKLKKVADHIYENSYKISKRILEEKKE
B29: design_607_777643b9-bd23-49d1-80ae-2b1434974efa_2248_dldesign_0_cycle1_af2pred (protein)
chain: AAAEAAAKAKEAAKKAAAIAKEGIAKQEKAAKEGDAEKVREIAKEVRTKLAAEAKATPEGAKAYAAAAHDVYEAAAEYSQEAKKAK
B30: design_608_fd41b8f9-4da9-4c78-93ec-aaa316ed4933_228_dldesign_0_cycle1_af2pred (protein)
chain: GEEVIKEIAEEEIKEAEKTLKEAEKLLKKGGTEEAKEAVEKAKEYIKKGKEKLEEGDYKTAYSLATLGKHNAEIAIKLIKEKN
B31: design_608_fd41b8f9-4da9-4c78-93ec-aaa316ed4933_627_dldesign_0_cycle1_af2pred (protein)
chain: SEKKKVGEEAYKVASRALSIAYAKGDKEFEEKAEELLEKVEEVKKNGNLEEAKKALEEAKALLKEAEKLAKER
B32: design_608_fd41b8f9-4da9-4c78-93ec-aaa316ed4933_178_dldesign_0_cycle1_af2pred (protein)
chain: AATEEANKALLEAKEAIVDAYNEKYKLDPEEGKKLRKELLKKLAEAYASENAAEKLKEIKKEAKKLAEEYEKKN
B33: design_607_777643b9-bd23-49d1-80ae-2b1434974efa_2203_dldesign_0_cycle1_af2pred (protein)
chain: SAVEKEKEELKKEVEEAKKEAEKVIAGGTLEEGAKVADKAYQLAAEAASLGPEAEDIEKEAREVARRLREYGKERRA
B34: design_607_777643b9-bd23-49d1-80ae-2b1434974efa_2234_dldesign_0_cycle1_af2pred (protein)
chain: SAAVKAAAEKAIAAFEAVAKKAKKAAEEGAKPEEVEKLRKELEKARKAGKEVAKKAAADPELVKKLSNAAFEAYEAIAEAAFAA
B35: design_608_fd41b8f9-4da9-4c78-93ec-aaa316ed4933_287_dldesign_0_cycle1_af2pred (protein)
chain: MEAENMEKAIKKLREGKAALKTTPEEAARVLRAQAKELKELAKKSSPENAAFMETQAKAMEKKAKELEAKAAA
B36: design_608_fd41b8f9-4da9-4c78-93ec-aaa316ed4933_536_dldesign_0_cycle1_af2pred (protein)
chain: NNAEASKLAHEGYEYRAEGAQLSKKNPAKAAVLFEEAAKKFAEAAKLAEDPEDKKLLQAYADRALAEAKKAAAEAAKALA
B37: design_607_777643b9-bd23-49d1-80ae-2b1434974efa_2298_dldesign_0_cycle1_af2pred (protein)
chain: VTPEELAEAAKKKDELLDAAFAALQAAKTVEEVEAVAKEFLAKAEELGKDPRYAAAAESFKKILTRMKEAAVKAIK
B38: design_607_777643b9-bd23-49d1-80ae-2b1434974efa_2358_dldesign_0_cycle1_af2pred (protein)
chain: MEEEAKRILEEAEKKAKEAEAIAKSGKNTKEAEKLAREALKLVKENAPIIPKEEALKAAKKALEVLFEATEAAN

Each binder was assayed against VTCN1, Q7Z7D3.
Chain of VTCN1, Q7Z7D3 (Q7Z7D3 whole entry): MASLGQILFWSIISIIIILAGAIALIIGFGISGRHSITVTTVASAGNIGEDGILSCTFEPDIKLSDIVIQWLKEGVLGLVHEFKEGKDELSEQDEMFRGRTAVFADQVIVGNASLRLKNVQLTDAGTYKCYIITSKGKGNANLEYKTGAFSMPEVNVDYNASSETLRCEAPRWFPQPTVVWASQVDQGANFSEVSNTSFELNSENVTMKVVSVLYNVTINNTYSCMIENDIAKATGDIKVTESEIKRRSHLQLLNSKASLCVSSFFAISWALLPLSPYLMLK

Binder | binding in a display sort
B1 | not found
B2 | not found
B3 | not found
B4 | not found
B5 | not found
B6 | not found
B7 | not found
B8 | not found
B9 | not found
B10 | not found
B11 | not found
B12 | not found
B13 | not found
B14 | not found
B15 | not found
B16 | not found
B17 | not found
B18 | not found
B19 | not found

Binder | binding in a display sort
B20 | not found
B21 | not found
B22 | not found
B23 | not found
B24 | not found
B25 | not found
B26 | not found
B27 | not found
B28 | not found
B29 | not found
B30 | not found
B31 | not found
B32 | not found
B33 | not found
B34 | not found
B35 | not found
B36 | not found
B37 | not found
B38 | not found
